Experimental data published in PubChem BioAssay (Tox21).
Results filed as inconclusive are left out. Calls of active or inactive are those of the source. Unless noted, the call rests on the fitted dose curve; in most records, active means well fitted curve in the direction sought with a large enough effect in the repeat runs; inconclusive means weak or mixed curves; inactive means no such curve, though single readings can be large; an effect the other way counts as inactive or inconclusive.

Assays:
[1] = qHTS assay to identify aromatase inhibitors - cell viability counter screen (AID 743084);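 further: cells stimulated with testosterone during compound exposure; nearly all actives have a fitted effect of over 55% in size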
[2] = target: Aryl hydrocarbon receptor (Homo sapiens) (UniProt P35869); experiment: qHTS assay to identify small molecule that activate the aryl hydrocarbon receptor (AhR) signaling pathway (AID 743085); further: nearly all actives have a fitted effect of over 15% in size; further: potency means the concentration at half of the fitted maximal effect;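 on activation: HG2L7.5c1 human HepG2 liver cells with stably integrated DRE-driven firefly reporter; series mostly up to about 70 µM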
Sequence of Aryl hydrocarbon receptor (Homo sapiens) (P35869 whole entry, looked up): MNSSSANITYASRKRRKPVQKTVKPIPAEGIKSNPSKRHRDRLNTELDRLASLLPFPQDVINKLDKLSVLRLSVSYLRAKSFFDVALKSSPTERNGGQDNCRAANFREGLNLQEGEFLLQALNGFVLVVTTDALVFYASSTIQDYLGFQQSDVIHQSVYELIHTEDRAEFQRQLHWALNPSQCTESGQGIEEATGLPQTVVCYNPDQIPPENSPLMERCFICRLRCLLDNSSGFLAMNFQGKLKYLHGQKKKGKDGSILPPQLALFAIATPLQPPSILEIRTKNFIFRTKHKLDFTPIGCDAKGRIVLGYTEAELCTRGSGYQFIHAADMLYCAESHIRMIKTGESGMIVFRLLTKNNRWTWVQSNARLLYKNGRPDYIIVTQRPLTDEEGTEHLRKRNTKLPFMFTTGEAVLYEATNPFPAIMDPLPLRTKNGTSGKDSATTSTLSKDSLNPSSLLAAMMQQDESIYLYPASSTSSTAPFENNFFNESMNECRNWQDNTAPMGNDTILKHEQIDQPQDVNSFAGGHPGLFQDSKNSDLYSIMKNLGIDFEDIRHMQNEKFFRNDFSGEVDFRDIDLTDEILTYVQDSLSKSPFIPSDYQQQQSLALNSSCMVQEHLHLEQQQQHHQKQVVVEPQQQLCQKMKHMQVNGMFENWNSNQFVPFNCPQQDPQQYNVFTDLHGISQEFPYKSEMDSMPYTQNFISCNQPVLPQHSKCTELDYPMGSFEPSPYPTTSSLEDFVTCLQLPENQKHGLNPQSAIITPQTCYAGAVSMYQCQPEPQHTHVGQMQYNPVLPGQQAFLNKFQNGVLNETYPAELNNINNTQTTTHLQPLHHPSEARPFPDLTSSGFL
Procedure, shortened: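 Steps: seed HepG2-AhR-luc cells; allow 5 h at 37C; pin-transfer test compound or vehicle; incubate 24 h at 37C; add viability dye (30 min, 37C) and read fluorescence; add luciferase substrate (30 min, RT) and read luminescence.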

[3] = qHTS assay to identify small molecule that activate the aryl hydrocarbon receptor (AhR) signaling pathway - cell viability counter screen (AID 743086);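 further: HepG2 liver cells carrying the AhR DRE luciferase reporter; series mostly up to about 70 µM; nearly all actives have a fitted effect of over 45% in size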
Procedure, shortened: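 HepG2-AhR-luc (HG2L7.5c1) cells, 4000/well, were preincubated 5 h at 37C, exposed to compound in qHTS format for 24 hr at 37C, then given CellTiter-Fluor for 30 min; viability was read as fluorescence in the reporter wells.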

[4] = target: Peroxisome proliferator-activated receptor gamma (Homo sapiens) (UniProt P37231); experiment: qHTS assay to identify small molecule agonists of the peroxisome proliferator-activated receptor gamma (PPARg) signaling pathway (AID 743094; active means well fitted activation curve with a large enough effect in the signal ratio in the repeat runs, not every such curve was filed as active; the % refers to the signal ratio)
Sequence of Peroxisome proliferator-activated receptor gamma (Homo sapiens) (P37231 whole entry, looked up): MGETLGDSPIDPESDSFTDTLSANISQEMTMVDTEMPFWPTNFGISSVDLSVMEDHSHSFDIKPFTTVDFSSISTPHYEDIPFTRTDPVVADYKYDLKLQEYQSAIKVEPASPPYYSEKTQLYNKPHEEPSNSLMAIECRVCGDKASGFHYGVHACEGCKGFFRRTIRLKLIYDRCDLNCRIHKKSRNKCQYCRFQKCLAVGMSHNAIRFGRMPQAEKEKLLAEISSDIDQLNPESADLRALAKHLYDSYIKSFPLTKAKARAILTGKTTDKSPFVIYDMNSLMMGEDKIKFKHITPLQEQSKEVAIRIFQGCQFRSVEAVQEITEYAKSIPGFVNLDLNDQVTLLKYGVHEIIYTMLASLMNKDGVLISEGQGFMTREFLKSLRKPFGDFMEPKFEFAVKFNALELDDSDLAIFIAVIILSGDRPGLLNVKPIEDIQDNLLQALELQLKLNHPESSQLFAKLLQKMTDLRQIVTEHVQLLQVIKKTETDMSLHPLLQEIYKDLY
Procedure, shortened: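 Following 5 h plating at 37C, PPARg-bla HEK293H cells receive compound or DMSO for 17 h; fluorescence intensity is recorded after LiveBLAzer B/G loading for 1 h at room temperature.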

[5] = target: Peroxisome proliferator-activated receptor gamma (Homo sapiens) (UniProt P37231); experiment: qHTS assay to identify small molecule antagonists of the peroxisome proliferator-activated receptor gamma (PPARg) signaling pathway (AID 743191; calls by dose curve; further: series mostly up to about 63 µM; nearly all actives have a fitted effect of over 30% in size)
Procedure, shortened: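 GeneBLAzer PPARg UAS-bla HEK293H cells carrying a UAS-driven beta-lactamase reporter were plated at 3000 cells/well, preincubated 5 h at 37C, then given compound for 17 h at 37C; LiveBLAzer B/G FRET substrate was read after 1 h at room temperature.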

[6] = qHTS assay to identify small molecule antagonists of the peroxisome proliferator-activated receptor gamma (PPARg) signaling pathway - cell viability counter screen (AID 743194); further: nearly all actives have a fitted effect of over 55% in size
Procedure, shortened: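 PPARg-UAS-bla HEK293H cells were plated, rested 5 h at 37 C, then treated with compounds plus rosiglitazone (50 nM final) for 17 h at 37 C; viability was then read by CellTiter-Glo luminescence after 30 min at room temperature.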

[7] = qHTS assay for small molecule agonists of the antioxidant response element (ARE) signaling pathway (AID 743202; active means well fitted activation curve with a large enough effect in the signal ratio in the repeat runs, not every such curve was filed as active; the % refers to the signal ratio)
Procedure, shortened: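 Read-out: LiveBLAzer B/G FRET substrate fluorescence after 2 h at room temperature, following 16 h compound treatment at 37 C of HepG2 cells carrying an ARE-driven beta-lactamase reporter.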

[8] = qHTS assay for small molecule agonists of the antioxidant response element (ARE) signaling pathway - cell viability counter screen (AID 743203; calls by dose curve; further: nearly all actives have a fitted effect of over 55% in size)
Procedure, shortened: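 Compounds in DMSO were pinned onto ARE-bla HepG2 cells plated 5 hrs earlier at 2,000 cells/well. Sixteen hours later at 37C/5% CO2, CellTiter-Glo was added and luminescence measured after 30 min at room temperature.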

[9] = qHTS assay for small molecule activators of the heat shock response signaling pathway - cell viability counter screen (AID 743209); further: nearly all actives have a fitted effect of over 50% in size
Procedure, shortened: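 Counter screen for cytotoxicity in HeLa HSE-bla reporter cells. Treatment was 5 h at 37 C; viability was detected by luminescent ATP assay (CellTiter-Glo) in the same wells as the beta-lactamase read.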

[10] = qHTS assay to identify small molecule agonists of the peroxisome proliferator-activated receptor delta (PPARd) signaling pathway - cell viability counter screen (AID 743211); further: nearly all actives have a fitted effect of over 55% in size
Procedure, shortened: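 Viability of GeneBLAzer PPARd UAS-bla HEK293H cells was assessed after 17 h compound incubation at 37C, using CellTiter-Glo reagent added after the reporter read and luminescence recorded 30 min later.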

[11] = target: Peroxisome proliferator-activated receptor delta (Homo sapiens) (UniProt Q03181); experiment: qHTS assay to identify small molecule agonists of the peroxisome proliferator-activated receptor delta (PPARd) signaling pathway (AID 743212; calls by dose curve)
Sequence of Peroxisome proliferator-activated receptor delta (Homo sapiens) (Q03181 whole entry, looked up): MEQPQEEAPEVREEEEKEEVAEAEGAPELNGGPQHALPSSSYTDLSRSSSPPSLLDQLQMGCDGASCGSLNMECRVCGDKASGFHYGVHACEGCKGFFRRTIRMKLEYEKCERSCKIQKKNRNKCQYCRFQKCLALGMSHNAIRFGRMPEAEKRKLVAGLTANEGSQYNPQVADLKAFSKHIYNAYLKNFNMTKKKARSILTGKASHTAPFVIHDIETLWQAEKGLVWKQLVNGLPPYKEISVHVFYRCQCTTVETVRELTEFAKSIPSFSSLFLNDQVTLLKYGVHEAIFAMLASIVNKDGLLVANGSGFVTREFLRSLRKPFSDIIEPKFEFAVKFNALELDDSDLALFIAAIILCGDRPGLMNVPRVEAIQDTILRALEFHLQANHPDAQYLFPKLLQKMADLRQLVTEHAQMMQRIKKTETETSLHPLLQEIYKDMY
Procedure, shortened: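 GeneBLAzer PPARd UAS-bla HEK293H cells (beta-lactamase reporter under UAS control), plated and rested 5 h at 37 C, then exposed to compounds in DMSO at 37 C; LiveBLAzer B/G FRET substrate added, 2 h room temperature, fluorescence read.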

[12] = qHTS assay to identify small molecule antagonists of the peroxisome proliferator-activated receptor delta (PPARd) signaling pathway - cell viability counter screen (AID 743213); further: nearly all actives have a fitted effect of over 50% in size
Procedure, shortened: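 Cytotoxicity counter screen: CellTiter-Glo luminescence read 30 min after addition, in the same wells as the reporter assay. There, PPARd UAS-bla HEK293H cells (3000/well) were treated 17 h at 37 C with compound and 300 nM L165041.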

[13] = target: Peroxisome proliferator-activated receptor delta (Homo sapiens) (UniProt Q03181); experiment: qHTS assay to identify small molecule antagonists of the peroxisome proliferator-activated receptor delta (PPARd) signaling pathway (AID 743215; active means well fitted inhibition curve with a large enough effect in the signal ratio in the repeat runs, not every such curve was filed as active; the % refers to the signal ratio;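 further: cells stimulated with agonist L165041 at 300 nM final during compound exposure; series mostly up to about 62 µM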)
Procedure, shortened: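 With L165041 present at 300 nM final, compounds were incubated 17 h at 37 C on PPARd UAS-bla HEK293H cells. A FRET-based beta-lactamase substrate was then applied for 2 h at room temperature and fluorescence intensity recorded.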

[14] = qHTS assay to identify small molecule agonists of the farnesoid-X-receptor (FXR) signaling pathway - cell viability counter screen (AID 743218); further: nearly all actives have a fitted effect of over 45% in size
Procedure, shortened: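 After 16 h at 37 C with test compounds, FXR-bla HEK 293T cells were given LiveBLAzer B/G substrate for 2 h at RT and then CellTiter-Glo; luminescence was taken after 30 min.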

[15] = target: Bile acid receptor (Homo sapiens) (UniProt Q96RI1); experiment: qHTS assay to identify small molecule agonists of the farnesoid-X-receptor (FXR) signaling pathway (AID 743220; active means well fitted activation curve with a large enough effect in the signal ratio in the repeat runs, not every such curve was filed as active; the % refers to the signal ratio)
Sequence of Bile acid receptor (Homo sapiens) (Q96RI1 whole entry, looked up): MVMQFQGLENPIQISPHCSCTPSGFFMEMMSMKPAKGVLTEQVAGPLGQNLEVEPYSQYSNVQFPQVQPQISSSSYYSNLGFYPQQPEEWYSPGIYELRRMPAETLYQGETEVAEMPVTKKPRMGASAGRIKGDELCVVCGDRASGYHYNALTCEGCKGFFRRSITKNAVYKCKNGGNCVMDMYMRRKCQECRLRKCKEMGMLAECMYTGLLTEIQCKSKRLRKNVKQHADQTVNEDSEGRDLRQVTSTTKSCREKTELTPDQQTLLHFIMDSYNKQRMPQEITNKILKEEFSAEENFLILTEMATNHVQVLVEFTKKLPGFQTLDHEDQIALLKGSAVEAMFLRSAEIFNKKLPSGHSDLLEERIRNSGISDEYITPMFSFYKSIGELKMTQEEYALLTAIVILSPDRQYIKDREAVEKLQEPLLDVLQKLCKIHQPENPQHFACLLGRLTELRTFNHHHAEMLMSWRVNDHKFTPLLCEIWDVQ
Procedure, shortened: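 Beta-lactamase reporter under UAS control in GeneBLAzer FXR HEK 293T cells (5000/well) measured with LiveBLAzer FRET substrate after 2 h at room temperature. Compound exposure lasted 16 h at 37C.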

[16] = qHTS assay to identify small molecule antagonists of the farnesoid-X-receptor (FXR) signaling pathway - cell viability counter screen (AID 743221; active means well fitted cell-killing curve with a large enough effect in the repeat runs, not every such curve was filed as active; further: nearly all actives have a fitted effect of over 50% in size)
Procedure, shortened: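 Quantitative HTS of the Tox21 10K library run in parallel with the beta-lactamase reporter read. HEK 293T cells carrying a UAS-driven bla reporter got compound and 50 uM CDCA (final) for 16 h; ATP-based luminescence followed.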

[17] = target: Vitamin D3 receptor (Homo sapiens) (UniProt P11473); experiment: qHTS assay to identify small molecule agonists of the vitamin D receptor (VDR) signaling pathway (AID 743222; calls by dose curve)
Sequence of Vitamin D3 receptor (Homo sapiens) (P11473 whole entry, looked up): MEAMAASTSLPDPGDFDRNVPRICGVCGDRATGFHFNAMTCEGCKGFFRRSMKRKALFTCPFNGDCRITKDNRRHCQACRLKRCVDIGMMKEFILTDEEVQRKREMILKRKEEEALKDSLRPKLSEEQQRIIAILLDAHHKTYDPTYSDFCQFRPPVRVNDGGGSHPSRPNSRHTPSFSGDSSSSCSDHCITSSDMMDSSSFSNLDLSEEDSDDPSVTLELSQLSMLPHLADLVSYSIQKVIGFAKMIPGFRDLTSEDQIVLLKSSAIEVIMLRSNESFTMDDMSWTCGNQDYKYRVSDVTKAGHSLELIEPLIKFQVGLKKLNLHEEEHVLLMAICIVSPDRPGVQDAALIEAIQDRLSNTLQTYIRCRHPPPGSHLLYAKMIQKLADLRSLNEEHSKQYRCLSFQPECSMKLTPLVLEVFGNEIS
Procedure, shortened: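 VDR-bla cells were seeded, left 4 h, treated with compounds in DMSO for 16 h, incubated 2 h at RT with B/G FRET substrate, and read for fluorescence.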

[18] = target: Vitamin D3 receptor (Homo sapiens) (UniProt P11473); experiment: qHTS assay to identify small molecule antagonists of the vitamin D receptor (VDR) signaling pathway (AID 743223; active means well fitted inhibition curve with a large enough effect in the signal ratio in the repeat runs, not every such curve was filed as active; the % refers to the signal ratio)
Procedure, shortened: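 Fluorescence from LiveBLAzer B/G FRET substrate, read after 2 h at room temperature, reflects beta-lactamase reporter activity in VDR-bla cells treated 16 h at 37C with compounds and agonist 1alpha,25-dihydroxyvitamin D3 (3 nM final).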

[19] = qHTS assay for small molecule activators of the heat shock response signaling pathway (AID 743210; active means well fitted activation curve with a large enough effect in the signal ratio in the repeat runs, with a control signal flat, not every such curve was filed as active; the % refers to the signal ratio; further: series mostly up to about 63 µM)
Procedure, shortened: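 HSE-bla HeLa cells (beta-lactamase reporter under heat shock response elements) were exposed to compounds for 5 h at 37 C, then loaded with LiveBLAzer B/G FRET substrate for 2.5 h at room temperature before fluorescence reading.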

[20] = target: Bile acid receptor (Homo sapiens) (UniProt Q96RI1); experiment: qHTS assay to identify small molecule antagonists of the farnesoid-X-receptor (FXR) signaling pathway (AID 743217; active means well fitted inhibition curve with a large enough effect in the signal ratio in the repeat runs, not every such curve was filed as active; the % refers to the signal ratio)
Procedure, shortened: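 In this cell-based antagonist screen, inhibition of CDCA-driven (50 uM final) UAS-beta-lactamase expression in HEK 293T cells was measured by FRET fluorescence following 16 h compound exposure at 37 °C.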

Measured: Potency

CC(C(=O)O)c1ccc(CC2CCCC2=O)cc1 (stereo not drawn)
not listed: [19] | [20]
inactive: all other assays above

COc1cc(C(=O)N2CCCCCCC2)cc(OC)c1OC
not listed: [12] | [13] | [18]
inactive: all other assays above

O=C1CCCC(=O)C1
not listed: [11] | [13] | [14] | [19]
inactive: all other assays above

CCCc1cc(C(N)=S)ccn1
not listed: [11] | [13] | [14] | [15] | [17] | [18] | [20]
inactive: all other assays above

C[C@H](NC(CCc1ccccc1)C(=O)O)C(=O)N1CCC[C@H]1C(=O)O (stereo partly drawn)
not listed: [12] | [15] | [20]
inactive: all other assays above

O=C1OC(=O)C2CCCCC12 (stereo not drawn)
not listed: [11] | [13] | [15] | [20]
inactive: all other assays above

OC[C@]1(O)OC[C@@H](O)[C@H](O)[C@@H]1O
not listed: [15] | [20]
inactive: all other assays above

Cc1cc2c(cc1S(N)(=O)=O)S(=O)(=O)CCC2
not listed: [11] | [14] | [15] | [17] | [18]
inactive: all other assays above

Cc1cccn2c(=O)c(-c3nnn[nH]3)cnc12
not listed: [13] | [14] | [15] | [17] | [18] | [20]
inactive: all other assays above

Cn1cc(S(C)=O)c(=O)c2ccc(F)cc21 (stereo not drawn)
not listed: [9] | [13]
inactive: all other assays above

C[C@@H]1CCN(C(=O)[C@H](CCCN=C(N)N)NS(=O)(=O)c2cccc3c2NC[C@H](C)C3)[C@@H](C(=O)O)C1
not listed: [8] | [15] | [17] | [18] | [20]
inactive: all other assays above

CC/C=C\CCOC(C)=O
not listed: [8]
inactive: all other assays above

OCCOc1ccc(OCCO)cc1
not listed: [11] | [13] | [14] | [15]
inactive: all other assays above

C=COCC1CCC(CO)CC1 (stereo not drawn)
not listed: [8]
inactive: all other assays above

COCCc1ccc(OCC(O)CNC(C)C)cc1 (stereo not drawn)
not listed: [12] | [19]
inactive: all other assays above

CC(C)(CC(=O)O)C(=O)O
not listed: [14] | [15] | [20]
inactive: all other assays above

CC(C)(C)NCCNC(C)(C)C
not listed: [18]
inactive: all other assays above

CCn1ccnc1CC1COc2ccccc2O1 (stereo not drawn)
not listed: [12] | [17] | [18]
inactive: all other assays above

C[C@H]1C[C@@H](O)CC(C)(C)C1
not listed: [10] | [13] | [14] | [19]
inactive: all other assays above

CCC(C)C1CCCCC1=O (stereo not drawn)
not listed: [15] | [18] | [20]
inactive: all other assays above

COc1c(N2C[C@@H]3CCCN[C@@H]3C2)c(F)cc2c(=O)c(C(=O)O)cn(C3CC3)c12
not listed: [17] | [18]
inactive: all other assays above

Cn1c(N)c(N=O)c(=O)n(C)c1=O
active: [2] 25.1 µM
not listed: [13] | [15] | [20]
inactive: all other assays above

CC(C)c1cc2c(cc1S(=O)(=O)O)[C@@]1(C)CCC[C@@](C)(C(=O)O)[C@@H]1CC2
not listed: [9] | [12] | [13] | [15] | [20]
inactive: all other assays above

CN1C(=O)N(C)C(O)C1O (stereo not drawn)
not listed: [10] | [15] | [19] | [20]
inactive: all other assays above

CCCN(CCC)CCc1cccc2c1CC(=O)N2
not listed: [15] | [17] | [18] | [20]
inactive: all other assays above

CC1(C)C(O)C(C)(C)C1O (stereo not drawn)
not listed: [15] | [20]
inactive: all other assays above

N=c1nc(N2CCCCC2)cc(N)n1O
not listed: [17] | [18] | [19]
inactive: all other assays above

CC(=O)OCC(=O)[C@@]1(O)CCC2C3CCC4=CC(=O)CC[C@]4(C)C3[C@@H](O)C[C@@]21C (stereo partly drawn)
not listed: [8] | [14]
inactive: all other assays above

C=C[Si](OC(=C)C)(OC(=C)C)OC(=C)C
inactive: all assays above

COC(C)(C)CCCC(C)CC=O (stereo not drawn)
inactive: all assays above

CCN(CC)CCNC(=O)c1cc(S(C)(=O)=O)ccc1OC
not listed: [9] | [13] | [14] | [15] | [17] | [18] | [20]
inactive: all other assays above

COC(=O)CC(C)=O
not listed: [14] | [15] | [17] | [18] | [20]
inactive: all other assays above
